AMA1 RON2 block – AMA1-RON2 (P. falciparum) interaction inhibition; AlphaScreen AMA1-biotinylated RON2 peptide binding; 0.2% of 360,000 active; Potency, µM (doses to about 58.2 µM), most hits filed as inhibitors; also: nearly all actives have a fitted effect of over 45% in size
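AMA1 (3D7) with his tag at 25 nM final met compounds first, then biotinylated RON2 peptide at 25 nM; detection used donor plus acceptor beads, 10 µg/mL apiece, read by AlphaScreen after 30 min at room temperature.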
Cycloheximide cs – affects cycloheximide protein synthesis inhibition readout, counter-screen; cell reporter, cycloheximide protein synthesis inhibition counterscreen; max response, %; 12% of 300,000 active; in the data active = max response mostly above about 13%, no sharp cut-off; inactive = mostly below about 14%; also: read at 38.3 µM for the half of the compounds with a filed dose
Shiga toxin inh – blocks Shiga toxin action in Vero cells; Vero cells, Shiga toxin protein synthesis inhibition reporter; inhibition, % at 38.7 µM; 9.2% of 290,000 active; in the data active = inhibition mostly above about 28%, no sharp cut-off; inactive = mostly below about 43%
SARS PLpro yeast – SARS-CoV PLP inhibition in yeast | S. cerevisiae expressing SARS-CoV PLpro, growth rescue | Potency, µM (top dose mostly 32.9 µM), most hits filed as activators | 0.19% of 330,000 active | AID 485353; calls by dose curve; also: nearly all actives have a fitted effect of over 55% in size
AmpC detergent – inhibitors of E. coli AmpC beta-lactamase with detergent; 0.041% of 370,000 active; AID 485294; Potency, µM (highest dose often 114 µM), hits mostly inhibitors; P00811; AmpC hydrolysis of nitrocefin, absorbance 480 nm, 0.01% Triton; also: nearly all actives have a fitted effect of over 25% in size
Target sequence (P00811 whole entry, looked up): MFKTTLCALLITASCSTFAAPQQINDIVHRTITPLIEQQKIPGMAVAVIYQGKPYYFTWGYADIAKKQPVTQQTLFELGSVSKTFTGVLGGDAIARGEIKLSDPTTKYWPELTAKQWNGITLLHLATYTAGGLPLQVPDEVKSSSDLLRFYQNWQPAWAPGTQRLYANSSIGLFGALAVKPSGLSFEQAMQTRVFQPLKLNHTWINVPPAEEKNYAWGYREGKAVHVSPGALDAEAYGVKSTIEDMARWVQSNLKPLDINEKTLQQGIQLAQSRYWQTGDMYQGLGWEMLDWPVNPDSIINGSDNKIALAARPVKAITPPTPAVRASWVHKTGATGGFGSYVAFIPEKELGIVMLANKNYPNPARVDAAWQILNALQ
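AmpC (5.3 nM in the dispensed reagent) in 20 mM phosphate pH 7.0 with 0.01% (detergent screen) or 0.0001% Triton X-100 was preincubated with compounds for 15 min at room temperature. Nitrocefin was then added from an 800 uM solution, and hydrolysis was followed at 480 nm.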
AmpC inh no detg – inhibitors of E. coli AmpC beta-lactamase without detergent; AID 485341; 0.52% of 330,000 active; P00811; Potency, µM (series often up to 57.1 µM), hits mostly inhibitors; AmpC nitrocefin hydrolysis, absorbance 480 nm, 0.0001% Triton; also: nearly all actives have a fitted effect of over 20% in size
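AmpC (5.3 nM in the dispensed reagent) in 20 mM phosphate pH 7.0 with 0.01% (detergent screen) or 0.0001% Triton X-100 was preincubated with compounds for 15 min at room temperature. Nitrocefin was then added from an 800 uM solution, and hydrolysis was followed at 480 nm.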
Hits are given with their value; i = inactive; ? = inconclusive; nt = no result given; [ ] = dose if it differs, or a comment. Shown is part of a subset that was picked to be rich in hits. Unless noted, calls follow the shape of the dose curve; as a rule, active = well fitted curve in the direction sought with a large enough effect; inconclusive = small, poorly fitted or top-dose-only effect, or another doubt; inactive = no such curve, though single readings can be large; an effect the other way counts as inactive or inconclusive.

SMILES | AMA1 RON2 block | Cycloheximide cs | Shiga toxin inh | SARS PLpro yeast | AmpC detergent | AmpC inh no detg
O=C(CSc1ncccn1)n1c2c(c3ccccc31)CCCC2 | i | 32.8 | 52.4 | i | i | i
Cc1c(NC2=CC(=O)CC(C)(C)C2)ccc([N+](=O)[O-])c1C | i | i | i | i | ? | i
COc1cccc2cc(C(=O)Nc3ccc(F)c(F)c3)c(=O)oc12 | nt | nt | nt | nt | i | nt
COc1ccc(/C=C/c2cc(C(=O)O)c3ccccc3n2)cc1 | i | 14.6 | i | i | i | i
COC(=O)c1ccc(CSC2=NCCS2)cc1 | i[11.6 µM] | 61 | 79 | i | i | i
NC(=O)c1ccsc1NC(=O)COC(=O)c1ccccc1F | i | nt | nt | i | i | i
O=C(Nc1ccc2c(c1)OCCO2)c1c(F)cccc1F | i | 41 | 74 | i | i | i
COC(=O)CN(c1cccc(F)c1)S(C)(=O)=O | i | i | i | i | i | i
Cn1c(NC(=O)c2cccc(Cn3cc(Cl)cn3)c2)nc2ccccc21 | i | 69 | 195 | i | i | i
N#CC1(NC(=O)Cn2ncc(Cl)c(Cl)c2=O)CCCCC1 | i | nt | nt | i | i | 25.1µM
O=C(CSCC(=O)NC1CC1)Nc1ccc2ccccc2c1 | i | i | i | i | ? | i
COc1ccc(N(CC(=O)NCCSc2ccccn2)S(=O)(=O)c2ccc(C)cc2)cc1OC | i | i | i | i | i | i
CCOC(=O)/C=C/C(=O)N1CCc2ccccc21 | i | i | i | i | i | i
Cc1ccc2cc(C3CC(c4cccs4)=NN3S(C)(=O)=O)c(Cl)nc2c1 (configuration not stated) | i | i | i | i | i | i
Nc1ccc(S(=O)(=O)NCC2CCCCO2)cc1 (configuration not stated) | i | nt | nt | nt | nt | nt
O=C(NCCSCc1ccco1)Nc1ccc(Cl)cc1 | i | 28.7 | 100.8 | nt | i | nt
O=C(CSc1cccc2cccnc12)N/N=C/c1ccc(O)cc1 | i | i | i | i | i | i
COc1ccccc1N1CCN(/N=C/c2ccc(C(=O)O)cc2)CC1 | i | 48 | 154 | i | i | i
CC(C)(C)C(=O)N1CCN(c2nc3ccc(Br)cc3s2)CC1 | i | 23 | 31 | ? | i | i
COc1cc(CNCc2cccnc2)ccc1OCc1ccccc1 | i | 36.4 | 75.8 | i | i | i
COc1cccc(C(=O)c2sc(NC(C)C)nc2N)c1 | i | 36 | 51 | i | i | i
Cc1ccc(NC(=O)O/N=C/c2ccc(Br)cc2)cc1 | i | 11.3 | i | i | i | i
CC(=O)c1c(C)[nH]c(C(=O)Nc2ccc(C)cc2Br)c1C | i | 25 | 66 | i | i | i
Cc1cc[n+](-c2[nH]c(=O)sc2/C=N/N=C(\[O-])c2ccccc2)cc1 | i | 49 | 68 | i | i | i
Cc1ccsc1/C=N/NC(=O)c1ccc([N+](=O)[O-])cc1 | i | 24 | i | i | i | i[11.4 µM]
SMILES | AMA1 RON2 block | Cycloheximide cs | Shiga toxin inh | SARS PLpro yeast | AmpC detergent | AmpC inh no detg
Cc1ccc(-c2nnc(Sc3nc4ccccc4o3)c3ccccc23)cc1 | i | i | i | i | i | i
COC(=O)C(Cc1ccc(OC(=O)c2ccccc2Cl)cc1)N1Cc2ccccc2C1=O (configuration not stated) | i | 21.9 | i | i | i | i
CCOc1ccc2[nH]c3c(NCCCOC)ncnc3c2c1 | i | 35 | 48 | i | i | i
O=C(CSc1ccc(-c2cccs2)nn1)Nc1ccccc1 | i | i | i | i | i | i
COc1ccc(CN2C3CCCC2CC(NC(=O)Nc2cccc(C)c2)C3)cc1 (configuration not stated) | i | i | i | i | i | i
CN(Cc1ccccc1)c1nc2c(c(=O)[nH]c(=O)n2C)n1CCCc1ccccc1 | i | 27 | i | i | i | i
NCC(c1ccccc1Cl)c1c[nH]c2ccccc12 (configuration not stated) | i | i | i | i | i | i
N#C/C(=C\Nc1ccc2c(c1)OCCO2)C(=O)NCc1ccco1 | i | i | 32 | i | i | i
Cc1ccccc1-c1nc(-c2ccc(NC(=O)c3cccs3)cc2)no1 | i | 46.0 | 82.4 | i | i | i
Cc1ccn2c(c1)nc(=S)n2C(=O)c1ccco1 | nt | 39.4 | 74.2 | i | i | i
CCN(CC)S(=O)(=O)c1ccc(C(=O)NN(C)C2=NS(=O)(=O)c3ccccc32)cc1 | i | i | nt | i | i | i
C/C(N)=C(/C#N)C(=O)COC(=O)c1ccc(C#N)cc1 | i | i | i | i | i | i
Cc1ccsc1C(=O)NCC(=O)OCc1ccccc1 | i | 30 | 61 | i | i | i
COc1cccc2c1C(=O)c1c(O)c3c(c(O)c1C2=O)C[C@@](O)(C(=O)CO)C[C@@H]3OC1CC(N)C(O)C(C)O1 (some centres not stated) | i | nt | nt | nt | nt | nt
CCOc1ccc2nc(-c3ccccc3)[nH]c2c1 | i | 35 | 71 | i | i | i
COc1ccc(/C=N/Nc2nc(C(=O)O)cs2)cc1 | i | 24.9 | 33.9 | ? | i | i
CC[C@@]1(c2ccccc2OC)C(=O)N(C(=O)OC)N1C(=O)OC | i | 25 | 24 | i | ? | i
Cc1cc(C(=O)COC(=O)c2n[nH]c(=O)c3ccccc23)c(C)n1C | i | nt | nt | i | i | i
COc1cc(OC)cc(-c2nnc(SCc3c(F)cccc3Cl)o2)c1 | i | 44 | 81 | ? | i | i
COc1cc(OC)c2ccc(=O)oc2c1C(CCN1CCN(c2ccccc2)CC1)c1ccc(N(C)C)cc1 (configuration not stated) | 25µM | i | i | i | i | i
Cc1ccccc1C(=O)N1CCN(c2ccc(NC(=O)c3ccco3)cc2)CC1 | i | i | i | i | i | i
Nc1cccc(-c2nc3ncccc3o2)c1 | i | 31.0 | 55.6 | i | i | i
COc1ccccc1C(=O)Nc1ccc2c(c1)nc1n2CCSC1 | i | 24.0 | 60.3 | i | i | i
N#C/C(=C/c1cccc([N+](=O)[O-])c1)C(=O)Nc1ccccc1O | i | 13 | i | i | i | i
C=CCOC(=O)c1sc(NC(=O)c2ccc(OC)cc2)nc1C | i | 16 | i | i | i | i
SMILES | AMA1 RON2 block | Cycloheximide cs | Shiga toxin inh | SARS PLpro yeast | AmpC detergent | AmpC inh no detg
COc1cc(/C=N\NC(=O)CNC(=O)C(c2ccccc2)c2ccccc2)ccc1O | i | i | i | i | i | i
CC(=O)Nc1cccc(-c2csc(NCc3ccco3)n2)c1 | i | i | 51.0 | i | i | i
CCCc1cc(=O)[nH]c(SCC(=O)NC(=O)c2ccccc2)n1 | i | i | i | i | ? | i
O=C(Nc1ccc(N2CCOCC2)cc1)c1cc(-n2cnnc2)ccc1Cl | i | i | i | i | i | i
COc1ccc(-n2ncc(C(C)NS(=O)(=O)c3cc(F)ccc3C)c2C)cc1 (configuration not stated) | i | 21 | i | i | i | i
Cc1cc(C)cc(C(=O)NCC(=O)OCC(=O)N2CCN(S(=O)(=O)c3ccc4ccccc4c3)CC2)c1 | i[11.6 µM] | i | i | i | ? | i
Cc1cc(N2CCN(S(=O)(=O)c3ccccc3)CC2)c2ccccc2n1 | i | i | i | i | i | i
